Assay results published in PubChem BioAssay (NCATS).
Inconclusive results are not listed. Active and inactive are the calls of the source. Calls follow the shape of the dose curve; as a rule, active = well fitted inhibition curve with a large enough effect; inconclusive = small, poorly fitted or top-dose-only effect; inactive = no such curve, though single readings can be large or run the other way.

The compounds below were run against Cytochrome P450 2D6 (Homo sapiens) (UniProt P10635) (assay: qHTS Assay for Inhibitors and Substrates of Cytochrome P450 2D6 (AID 891)). Conditions: recombinant CYP2D6, luciferin-ME EGE luminescence; series mostly up to 11.4 µM.
Summary of the method: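 Human CYP2D6 (5 nM) with 30 uM Luciferin-ME EGE (at Km) in 100 mM KPO4, compound preincubated 10 min, then NADPH regeneration system for 60 min at room temperature. Luciferin read by luminescence; normalized to 1.43 uM quinidine.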
Also: nearly all actives have a fitted effect of over 60% in size.
Potency is read from the fitted curve at half-maximal effect.

Chain of Cytochrome P450 2D6 (Homo sapiens) (P10635 whole entry, looked up): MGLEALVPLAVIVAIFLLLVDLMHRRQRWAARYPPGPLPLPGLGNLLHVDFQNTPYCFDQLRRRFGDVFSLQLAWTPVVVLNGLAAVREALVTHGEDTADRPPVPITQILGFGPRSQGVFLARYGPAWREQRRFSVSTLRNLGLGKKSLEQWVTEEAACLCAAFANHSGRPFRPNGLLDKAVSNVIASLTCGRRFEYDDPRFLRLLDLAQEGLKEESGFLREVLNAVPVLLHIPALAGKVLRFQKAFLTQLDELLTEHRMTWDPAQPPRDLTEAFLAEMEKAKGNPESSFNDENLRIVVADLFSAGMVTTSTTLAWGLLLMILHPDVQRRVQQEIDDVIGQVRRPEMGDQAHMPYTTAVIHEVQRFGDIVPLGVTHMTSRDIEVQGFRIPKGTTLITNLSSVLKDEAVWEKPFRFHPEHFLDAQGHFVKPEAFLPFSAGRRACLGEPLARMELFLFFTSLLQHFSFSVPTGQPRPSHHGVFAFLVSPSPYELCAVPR

Potency, inactive:
C=CCOC(=O)C(C(C)=O)C(NC(=O)OC)c1ccco1 (centres undefined), CC1CCC2C(=O)N3C(CCC(C)C3c3ccccc3Br)C(=O)N2C1c1ccc(C#CCN(C)C)cc1 (centres undefined), COC(=O)C1=C(C)N(Cc2ccccc2)c2c(C(=O)OC)c(C(=O)OC)c(C(=O)OC)c(=O)n2C1c1ccccc1 (centres undefined), CC1CCC2C(=O)N3C(CCC(C)[C@H]3c3cccc(N4CCCC4=O)c3)C(=O)N2C1c1cccc(N2CCCC2=O)c1 (some centres undefined), COc1ccc(OC)c(-c2ccccc2/C=N/NS(=O)(=O)c2ccc(C)cc2)c1, COC(=O)C/C=C/C(C)C(OCc1cccc(-c2ccccc2)c1)C1CCCCC1 (centres undefined), COC(=O)C1=C(C)N(Cc2ccccc2)[C@]23O[C@](C(=O)OC)(C(=O)N2C1c1ccccc1)C1C(=O)N(C)C(=O)C13 (some centres undefined), C/C=C/C1Oc2ccc(OC)cc2N2C(=O)C(C)C(OCOC)C12 (centres undefined), CCOC(=O)OCC1OC(C#Cc2ccc(Br)cc2)C=CC1OC(=O)OCC (centres undefined), CCC12C=C(/C=C/c3ccccc3)C(CC)(C1)C(c1ccccc1)CC2=O (centres undefined), COC(=O)C(/C=C/C(C)Cc1cc(Br)cc(OCc2ccccc2)c1OC)OCc1ccccc1 (centres undefined)

Potency, active:
COC(=O)NC(/C(C(=O)OC)=C(\C)NCc1ccccc1)c1ccc2ccccc2c1 (centres undefined) 2000 nM

Each compound was assayed against Cytochrome P450 2C19 (Homo sapiens) (UniProt P33261) (assay: qHTS Assay for Inhibitors and Substrates of Cytochrome P450 2C19 (AID 899)). Conditions: recombinant CYP2C19, luciferin-H EGE luminescence; series mostly up to 11.4 µM.
Summary of the method: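 Human CYP2C19 (5nM) with Luciferin-H EGE at 10uM (its KM) in 50mM KPO4 was preincubated with compound for 10 min at 37C. NADPH regeneration started a 60 min 37C reaction. Luciferin was read by luminescence, normalized to 57uM ketoconazole.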

Chain of Cytochrome P450 2C19 (Homo sapiens) (P33261 whole entry, looked up): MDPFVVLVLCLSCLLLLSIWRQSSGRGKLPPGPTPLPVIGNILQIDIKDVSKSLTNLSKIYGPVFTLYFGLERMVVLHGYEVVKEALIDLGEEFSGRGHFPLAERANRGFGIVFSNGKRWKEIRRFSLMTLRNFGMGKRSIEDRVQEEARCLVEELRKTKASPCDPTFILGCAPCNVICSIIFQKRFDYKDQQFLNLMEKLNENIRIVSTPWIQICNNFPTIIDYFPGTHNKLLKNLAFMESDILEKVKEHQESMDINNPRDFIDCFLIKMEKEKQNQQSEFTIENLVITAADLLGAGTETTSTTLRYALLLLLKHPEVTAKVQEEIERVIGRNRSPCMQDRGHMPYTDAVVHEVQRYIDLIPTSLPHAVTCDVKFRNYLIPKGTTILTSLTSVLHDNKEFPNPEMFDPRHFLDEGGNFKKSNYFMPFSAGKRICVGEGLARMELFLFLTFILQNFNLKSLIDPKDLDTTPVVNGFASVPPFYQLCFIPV

Potency, inactive:
C=CCOC(=O)C(C(C)=O)C(NC(=O)OC)c1ccco1 (centres undefined), CC1CCC2C(=O)N3C(CCC(C)C3c3ccccc3Br)C(=O)N2C1c1ccc(C#CCN(C)C)cc1 (centres undefined), CC1CCC2C(=O)OC(CN3C(=O)c4ccccc4C3=O)CN2C1c1ccc(Br)cc1 (centres undefined), COC(=O)C1=C(C)N(Cc2ccccc2)c2c(C(=O)OC)c(C(=O)OC)c(C(=O)OC)c(=O)n2C1c1ccccc1 (centres undefined), CC(=O)OC[C@@H]1O[C@H](C/C=N\OCC[C@H]2C=C[C@H](OC(C)=O)[C@@H](COC(C)=O)O2)C=C[C@@H]1OC(C)=O, CC1CCC2C(=O)N3C(CCC(C)[C@H]3c3cccc(N4CCCC4=O)c3)C(=O)N2C1c1cccc(N2CCCC2=O)c1 (some centres undefined), O=C1[C@@H]2[C@H]3[C@H](O)[C@H](O)C/C(=N/OC[C@@H](O)COCc4ccco4)[C@@H]3CC[C@H]2C(=O)N1c1ccc(F)cc1F, COC(=O)C/C=C/C(C)C(OCc1cccc(-c2ccccc2)c1)C1CCCCC1 (centres undefined), COC(=O)C1=C(C)N(Cc2ccccc2)[C@]23O[C@](C(=O)OC)(C(=O)N2C1c1ccccc1)C1C(=O)N(C)C(=O)C13 (some centres undefined), C/C=C/C1Oc2ccc(OC)cc2N2C(=O)C(C)C(OCOC)C12 (centres undefined), O=C1[C@@H]2[C@H]3[C@H](O)[C@H](O)C/C(=N/OC[C@@H](O)COCc4ccco4)[C@H]3CC[C@H]2C(=O)N1c1ccc(F)cc1F, CCOC(=O)OCC1OC(C#Cc2ccc(Br)cc2)C=CC1OC(=O)OCC (centres undefined), C=CCc1cccc(C2C(C)CCC3C(=O)N4C(CCC(C)C4c4cccc(CC=C)c4)C(=O)N32)c1 (centres undefined)

Potency, active:
C/C(CCN1CCc2nc(-c3ccccc3)c(-c3ccccc3)cc2C1)=N\OC[C@@H](C)[C@H](OCc1ccccc1)C(C)C 1580 nM, C[C@@H]1O[C@H]2C3=C(C(=O)[C@H]4O[C@@H]4[C@H]3O)[C@@H]1[C@@H]1[C@@H](C)OC=C3[C@H](O)[C@H]4O[C@@H]4/C(=N\OCc4ccccc4)[C@]312 631 nM, CC/C=C\CC[C@H](OC(=O)c1ccc(Br)cc1)C1=CCCCC1=O 2000 nM, CCC[C@@H]1C[C@@]1(CCC)C(NC(=O)OCc1ccccc1)c1ccc(-c2ccccc2)cc1 (some centres undefined) 1260 nM, COC(=O)[C@@H]1CC[C@H](C)[C@@H](c2ccc(C)cc2)N1C(=O)c1ccc(/C=N\OC[C@@H]2O[C@H](c3ccccc3)C=C[C@@H]2Oc2ccc(OC)cc2)cc1 50.1 nM, COc1ccc(OC)c(-c2ccccc2/C=N/NS(=O)(=O)c2ccc(C)cc2)c1 100 nM, CCCCCCCC#Cc1ccccc1C(NC(=O)OC)C(C(=O)OC)C(=O)OC (centres undefined) 2510 nM, CC(C)CO/N=C1/C[C@@H](O)[C@@H](O)[C@@H]2[C@@H]3C(=O)N(Cc4ccc5c(c4)OCO5)C(=O)[C@H]3CC[C@H]12 3980 nM, CO[C@@H]1COC(=O)C/C=C\[C@H](C)COC(=O)[C@H](Cc2ccccc2)NC(=O)C/C=C\[C@H]1C 2510 nM
